{"source": "the supplement of paper PMC7261846", "system": "Candida albicans SNY425 biofilm", "test": "biofilm OD600 with compound plus antifungal (OD600 (absorbance)); higher = more biofilm remaining", "key": {"[1]": {"settings": "assay detail: disruption of 24-h mature biofilm (compound + antifungal for a second 24 h)"}, "[2]": {"settings": "assay detail: sustained inhibition (compound + antifungal during 90-min adherence and 24-h growth)"}}, "note": "± gives the uncertainty stated by the source.", "data": [{"smiles": "NC(=O)c1cccc(-c2cccc(OC(=O)NC3CCCCC3)c2)c1", "note": "+ C[C@@H]1[C@H](O)[C@@H](C)/C=C/C=C/C=C/C=C/C=C/C=C/C=C/[C@H](O[C@@H]2O[C@H](C)[C@@H](O)[C@H](N)[C@@H]2O)C[C@@H]2O[C@](O)(C[C@@H](O)C[C@@H](O)[C@H](O)CC[C@@H](O)C[C@@H](O)CC(=O)O[C@H]1C)C[C@H](O)[C@H]2C(=O)O [amphotericin B] (first compound 12.5 µM)", "values": [{"measurement": "biofilm OD600", "setting": "[1]", "value": "0.295 ± 0.0047"}, {"measurement": "biofilm OD600", "setting": "[2]", "value": "0.178 ± 0.0061"}]}, {"smiles": "CC(C)(C)NC(=O)[C@@H]1CN(Cc2cccnc2)CCN1C[C@@H](O)C[C@@H](Cc1ccccc1)C(=O)N[C@H]1c2ccccc2C[C@H]1O", "note": "[indinavir] + OC(Cn1cncn1)(Cn1cncn1)c1ccc(F)cc1F [fluconazole] (first compound 12.5 µM)", "values": [{"measurement": "biofilm OD600", "setting": "[1]", "value": "0.273 ± 0.013"}, {"measurement": "biofilm OD600", "setting": "[2]", "value": "0.17 ± 0.015"}]}, {"smiles": "O=C1Nc2ccc([N+](=O)[O-])cc2C1=O", "note": "[5-Nitroisatin] + CC[C@H](C)C[C@H](C)CCCCCCCCC(=O)N[C@H]1C[C@@H](O)[C@@H](NCCN)NC(=O)[C@@H]2[C@@H](O)CCN2C(=O)[C@H]([C@H](O)CCN)NC(=O)[C@H]([C@H](O)[C@@H](O)c2ccc(O)cc2)NC(=O)[C@@H]2C[C@@H](O)CN2C(=O)[C@H]([C@@H](C)O)NC1=O [caspofungin] (first compound 12.5 µM)", "values": [{"measurement": "biofilm OD600", "setting": "[1]", "value": "0.255 ± 0.0081"}, {"measurement": "biofilm OD600", "setting": "[2]", "value": "0.156 ± 0.013"}]}, {"smiles": "CSCCC(C=O)NC(=O)C(CC(C)C)NC(=O)[C@H](CC(C)C)NC(C)=O", "note": "(stereo partly drawn) [Calpain Inhibitor II (ALLM)] + C[C@@H]1[C@H](O)[C@@H](C)/C=C/C=C/C=C/C=C/C=C/C=C/C=C/[C@H](O[C@@H]2O[C@H](C)[C@@H](O)[C@H](N)[C@@H]2O)C[C@@H]2O[C@](O)(C[C@@H](O)C[C@@H](O)[C@H](O)CC[C@@H](O)C[C@@H](O)CC(=O)O[C@H]1C)C[C@H](O)[C@H]2C(=O)O [amphotericin B] (first compound 12.5 µM)", "values": [{"measurement": "biofilm OD600", "setting": "[1]", "value": "0.247 ± 0.0052"}, {"measurement": "biofilm OD600", "setting": "[2]", "value": "0.193 ± 0.0094"}]}]}
